Only some compounds are listed: those with a hit (about 3.9% of all), similar ones and a draw of the others.
3CLpro inhibitor – SARS-CoV 3CLpro protease inhibition | recombinant SARS-CoV 3CLpro, quenched FRET peptide cleavage | inhibition, % at 6 µM | hit rate 0.14% among 290,000 | AID 1706; in the data active means inhibition above about 12%
BH1578 lux ind – inducers of Vibrio cholerae quorum light production without autoinducers; V. cholerae BH1578 lux reporter, luminescence, 6 h; activation, % at 18.7 µM; hit rate 0.16% among 350,000; in the data active means activation mostly above about 9.7%, no sharp cut-off
PrPC TRFRET – cell surface PrPC inhibition, primary TR-FRET screen | P04156 | TR-FRET read-out | inhibition, % at 13.8 µM | hit rate 0.43% among 370,000 | AID 720596; in the data active means inhibition above about 24%; further: 0% = median of the test wells and 100% = reference compound wells
FBA Mtb inh – Mtb fructose-bisphosphate aldolase inhibition | AID 588726 | P9WQA3 | purified M. tuberculosis FBA, fluorescence read-out | hit rate 2.3% among 360,000 | inhibition, % at 1 µM; in the data active means inhibition above about 27%;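 further: 0% = vehicle and 100% = reference inhibitor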
GDH-TPI inh – GDH-TPI coupled enzyme inhibition counter-screen. AID 588335. inhibition, % at 4.8 µM. GDH-TPI coupled enzyme counterscreen, NADH absorbance. hit rate 1.2% among 360,000; in the data active means inhibition above about 30%;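 further: 0% = DMSO wells and 100% = wells lacking the enzyme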
PrPC TRFRET cf – cell surface PrPC inhibition, TR-FRET confirmation; shares compounds with PrPC TRFRET; cell surface PrPC level; inhibition, % at 13.8 µM; hit rate 65% among 1,500; AID 743200; in the data active means inhibition above about 25%
LD9 cytotox – counter-screen for PrPc inhibitors: cytotoxicity in LD9 cells; hit rate 29% among 1,500; luminescence viability; inhibition, % at 13.8 µM; shares compounds with PrPC TRFRET; in the data active means inhibition above about 9.5%
Numbers without * were called inactive; i = inactive; . = no result given.

SMILES	3CLpro inhibitor	BH1578 lux ind	PrPC TRFRET	FBA Mtb inh	GDH-TPI inh	PrPC TRFRET cf	LD9 cytotox
O=C(Nc1ccc(Oc2ccccc2)cc1)C1CCCO1 (centres undefined)	1	2	2	3	5	.	.
COC(=O)CSc1nc(-c2ccccc2)nc2ccccc12	-3	1	106*	-3	18	113*	-7
CCc1cc(=O)n2[nH]c(C)c(-c3ccccc3OC)c2n1	3	0	0	6	5	.	.
N#Cc1c(N2CCCCC2)nc(N)c2c(N)nc3c(c12)CC(CCl)O3 (centres undefined)	4	-1	17	16	7	.	.
Cc1cccc(N2CCN(C(=O)c3cc(S(=O)(=O)N4CCCC4)cn3C)CC2)c1C	-2	0	24*	4	3	16	4
NC(=O)c1cccc(-c2ccnc3c2CC(C(=O)NCc2ccccc2)O3)c1 (centres undefined)	.	0	-3	5	4	.	.
CCN1CCN(S(=O)(=O)c2ccc(Cl)c(C(=O)NC3CC3)c2)CC1	.	i	-7	0	10	.	.
O=c1c(Br)c(Br)cnn1-c1ccccc1	2	-1	33*	3	3	80*	98*
CC1(c2ccccc2Br)NC(=O)N(CC(=O)NC2CCCCC2)C1=O (centres undefined)	.	i	1	-5	-2	.	.
O=C(NNc1ccccc1)OCc1ccccc1	.	-6	25*	-4	11	18	-7
O=C(C1CC1)N1N=C(C2CCCCC2)CC1(O)C(F)(F)F (centres undefined)	2	-1	-6	3	-3	.	.
S=c1nc(Cc2ccccc2)[nH]c2ccccc12	-2	-1	31*	5	8	26*	-4
CNc1cc(C(=O)Nc2cccc(OCc3ccccc3)c2)ncn1	.	1	4	3	12	.	.
Cc1c(C(=O)NNC(=S)NCc2ccc(Cl)cc2)oc2ccccc12	10	i	0	4	9	.	.
COc1cc(OC)cc(C(=O)NCc2ccc3c(c2)cc(C)n3C)c1	-2	i	56*	-2	-3	1	-4
Cc1cccc(NC(=O)CSc2ncnc3sc(C)c(C)c23)n1	0	-4	27*	-1	-5	42*	-3
N#Cc1cccc(NC(=O)c2cc(C3CCCCN3S(=O)(=O)c3ccccc3)on2)c1 (centres undefined)	.	0	26*	1	11	17	-2
Cc1nnc(N/N=C\c2ccc(-c3cccc(C(=O)O)c3)o2)n1N	0	0	3	18	18	.	.
C/C(=N/O)c1ccc(Oc2cnccn2)cc1	-2	0	-3	1	-2	.	.
CCOC(=O)CSc1nc(C(C)C)nc2ccccc12	4	i	110*	2	0	123*	-1
CC(C)CSc1nnc2c3ccccc3n(C)c2n1	5	-2	58*	1	23	66*	-3
Cc1cc(C)nc(NC(=O)c2ccc(COc3ccccc3Cl)cc2)c1	4	i	27*	-1	-4	24	-2
COc1cc(NC2CCCCC2O)c2nc(-c3ccc(Cl)cc3)ccc2c1 (centres undefined)	0	i	39*	4	3	6	-2
CCCc1nc2ccc(Cl)cn2c1Cc1ccsc1	.	.	4	6	.	.	.
COc1ccc(-c2cc(C(F)(F)F)nc(SCC(=O)NCc3cnn(C)c3C)n2)cc1OC	3	-1	-4	4	26	.	.
SMILES	3CLpro inhibitor	BH1578 lux ind	PrPC TRFRET	FBA Mtb inh	GDH-TPI inh	PrPC TRFRET cf	LD9 cytotox
Cc1c(NS(=O)(=O)c2cccc(C(=O)OCC(=O)c3ccc(Cl)cc3)c2)c(=O)n(-c2ccccc2)n1C	.	-3	4	-1	0	.	.
Cc1ccccc1OCCn1cnc2cc([N+](=O)[O-])ccc2c1=O	0	-1	-23	-4	3	.	.
Cn1c2ccccc2c2c(C(=O)NCC3CCCO3)cn(C3CCCC3)c(=O)c21 (centres undefined)	3	-4	.	12	12	.	.
CCOc1cc(S(=O)(=O)n2cc(-c3ccc(F)cc3)c(N)n2)cc(OCC)c1OCC	3	0	29*	-1	-8	19	4
CC(=O)c1ccc(C(=O)Nc2nnc(-c3ccc(Cl)cc3)o2)cc1	.	.	16	-2	19	.	.
COc1ccc(CCNc2ncnc3cc(OC)c(OC)cc23)cc1OC	-5	i	19	0	-3	.	.
COc1ccc(CNC(=O)CCc2ccc(S(=O)(=O)N3CCCCCC3)cc2)cc1OC	.	-4	-4	-1	3	.	.
Cc1cc(-c2ccccc2)n2ncnc2n1	1	-1	28*	10	-2	-3	-7
Cc1cccc(-n2ncc3c(NCc4cccs4)ncnc32)c1	3	-5	27*	6	-3	9	-2
CN(CC(=O)Nc1cccc(S(=O)(=O)N2CCOCC2)c1)CC(=O)Nc1ccc(Cl)c(C(F)(F)F)c1	.	i	25*	-2	3	22	3
O=S1(=O)CC(N2CC=CC2)CN1Cc1cn(Cc2ccc(Cl)cc2)nn1 (centres undefined)	.	.	-2	.	.	.	.
CC(C)CN1C(=O)C[C@@]2(C(=O)N(C)c3ccc(NC(=O)c4cc(F)ccc4F)cc32)C1c1ccccc1 (some centres undefined)	.	.	11	.	.	.	.
CC(C)CC(N)c1csc(Nc2cnccn2)n1 (centres undefined)	.	i	31*	-2	16	26*	-5
CC(C)CCNC(=O)c1cc2c(=O)[nH]c3ccccc3c2s1	-5	0	7	9	14	.	.
COc1ccc2c(c1)CN(C)S(=O)(=O)c1ccccc1-2	.	i	5	10	-1	.	.
O=C(CCNC(=O)N1CC(=O)Nc2ccccc21)NCc1ccccc1	.	-1	3	0	-1	.	.
COc1ccc(NC(=O)NNC(=O)c2cc(C3CC3)nc3ccccc23)c(OC)c1	-1	i	-1	0	4	.	.
C=CCn1cc(/C=N/Nc2nc3ccccc3[nH]2)c2ccccc21	-2	-2	27*	4	18	24	14*
CC(C)C1Cc2ccccc2-c2[nH]c(=S)[nH]c(=O)c21 (centres undefined)	.	i	75*	11	20	94*	-5
CCOc1cc(CN2CCc3c([nH]c4ccccc34)C2)ccc1OC	3	0	-1	-1	3	.	.
CCOC(=O)CSc1nc(COc2ccccc2)nc2ccccc12	-2	2	59*	1	6	60*	8
O=C(c1ccccc1)c1c[nH]c(C(=O)NNc2ccccc2)c1	-1	0	27*	-1	7	24	7

Screening results (PubChem)
